Experimental data reported in PMC7862700, “An all-to-all approach to the identification of sequence-specific readers for epigenetic DNA modifications on cytosine”.

Columns and labels:
Assay in all cases: DAPPL (digital affinity profiling via proximity ligation, sequencing); 10 mM Tris-HCl pH 7.5, 50 mM NaCl, 1 mM DTT, 4% glycerol, room temperature, 30 min; GST-TFs on glutathione beads, 16-mer random dsDNA library, 0.1% formaldehyde crosslink after washing; high values mean tight binding
Conditions in all cases: protein: recombinant; tags: N-terminal GST; dsDNA, one strand shown
ELK1 = target: T1, ELK1 (Homo sapiens, UniProt P19419 1-428)
T1 sequence: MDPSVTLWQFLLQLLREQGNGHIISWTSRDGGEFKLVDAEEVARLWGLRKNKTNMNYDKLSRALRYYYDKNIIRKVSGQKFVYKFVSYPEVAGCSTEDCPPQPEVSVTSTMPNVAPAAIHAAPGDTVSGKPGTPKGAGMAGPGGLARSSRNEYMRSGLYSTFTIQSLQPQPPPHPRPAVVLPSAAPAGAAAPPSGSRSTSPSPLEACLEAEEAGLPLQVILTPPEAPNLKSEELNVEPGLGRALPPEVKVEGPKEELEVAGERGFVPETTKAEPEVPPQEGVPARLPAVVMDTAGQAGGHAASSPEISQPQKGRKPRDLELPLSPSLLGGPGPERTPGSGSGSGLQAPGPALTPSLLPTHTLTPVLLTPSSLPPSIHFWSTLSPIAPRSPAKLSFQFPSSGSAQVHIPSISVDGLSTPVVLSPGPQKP
Method in brief: (§1)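 GST fusions of human transcription factors were expressed in yeast and captured with glutathione beads. Once given DNA barcodes and pooled alongside a tag-only sample, they were incubated for 30 min at room temperature with 200 nmole of a random double-stranded 16-mer DNA library in Tris/NaCl/DTT/glycerol buffer, then washed, crosslinked (0.1% formaldehyde), proximity-ligated, PCR-amplified and sequenced on an Illumina NextSeq500. The binding signal of each hexamer is its read frequency for a factor divided by its frequency for the tag-only sample.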

GABPA = target: T2, GABPA (Homo sapiens, UniProt Q06546 1-454)
T2 sequence: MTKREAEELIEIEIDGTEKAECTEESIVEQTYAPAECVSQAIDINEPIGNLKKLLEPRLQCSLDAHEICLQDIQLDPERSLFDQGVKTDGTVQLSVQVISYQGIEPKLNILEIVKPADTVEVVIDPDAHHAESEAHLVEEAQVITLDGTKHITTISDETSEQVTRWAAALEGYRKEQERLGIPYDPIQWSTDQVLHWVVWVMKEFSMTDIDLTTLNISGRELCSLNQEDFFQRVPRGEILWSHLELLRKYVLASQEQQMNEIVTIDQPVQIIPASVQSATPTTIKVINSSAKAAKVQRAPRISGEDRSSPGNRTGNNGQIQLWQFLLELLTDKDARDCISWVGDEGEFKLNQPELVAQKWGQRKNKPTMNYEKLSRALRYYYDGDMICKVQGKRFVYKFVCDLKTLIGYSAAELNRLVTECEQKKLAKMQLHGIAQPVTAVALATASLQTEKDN
Method in brief: as §1

ERG = target: T3, ERG (Homo sapiens, UniProt P11308 1-479)
T3 sequence: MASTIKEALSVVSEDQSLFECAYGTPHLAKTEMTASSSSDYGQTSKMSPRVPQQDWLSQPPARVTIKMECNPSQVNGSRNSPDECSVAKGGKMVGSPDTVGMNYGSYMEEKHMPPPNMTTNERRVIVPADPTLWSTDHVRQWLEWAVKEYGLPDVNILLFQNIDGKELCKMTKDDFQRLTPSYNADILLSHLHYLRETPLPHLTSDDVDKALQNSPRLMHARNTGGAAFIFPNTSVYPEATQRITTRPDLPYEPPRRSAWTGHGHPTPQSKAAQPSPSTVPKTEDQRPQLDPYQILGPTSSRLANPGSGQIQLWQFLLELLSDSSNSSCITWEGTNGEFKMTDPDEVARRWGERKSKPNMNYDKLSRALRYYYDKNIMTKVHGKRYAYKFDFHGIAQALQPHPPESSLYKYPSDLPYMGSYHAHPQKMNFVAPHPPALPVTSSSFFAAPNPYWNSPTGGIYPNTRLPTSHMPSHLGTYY
Method in brief: as §1

ELF1 = ELF1 (Homo sapiens, UniProt P32519 1-619)
Method in brief: as §1

SPIB = SPIB (Homo sapiens, UniProt Q01892 1-262)
Method in brief: as §1

ELK3 = target: T4, ELK3 (Homo sapiens, UniProt P41970 1-407)
T4 sequence: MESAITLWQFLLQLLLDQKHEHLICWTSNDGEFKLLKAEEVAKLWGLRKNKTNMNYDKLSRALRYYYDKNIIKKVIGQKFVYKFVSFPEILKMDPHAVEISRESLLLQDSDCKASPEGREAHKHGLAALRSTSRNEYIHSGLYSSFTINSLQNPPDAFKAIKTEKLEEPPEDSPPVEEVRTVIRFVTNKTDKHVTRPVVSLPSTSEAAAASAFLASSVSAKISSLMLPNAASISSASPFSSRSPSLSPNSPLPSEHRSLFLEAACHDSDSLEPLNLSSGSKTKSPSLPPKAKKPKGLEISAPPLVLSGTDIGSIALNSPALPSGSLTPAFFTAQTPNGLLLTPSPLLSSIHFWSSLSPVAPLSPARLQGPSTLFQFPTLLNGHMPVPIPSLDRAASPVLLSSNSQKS
Method in brief: as §1

ETV5 = ETV5 (Homo sapiens, UniProt P41161 1-510)
Method in brief: as §1

SPIC = target: T5, SPIC (Homo sapiens, UniProt Q8N5J4 1-248)
T5 sequence: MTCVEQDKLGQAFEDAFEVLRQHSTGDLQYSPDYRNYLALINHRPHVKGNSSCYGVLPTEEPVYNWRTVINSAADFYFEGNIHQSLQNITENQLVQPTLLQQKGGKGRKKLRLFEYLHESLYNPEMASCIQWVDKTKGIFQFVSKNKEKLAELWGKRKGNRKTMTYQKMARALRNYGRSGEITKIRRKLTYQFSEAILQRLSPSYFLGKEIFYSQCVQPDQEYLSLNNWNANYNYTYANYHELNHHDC
Method in brief: as §1

ELF4 = ELF4 (Homo sapiens, UniProt Q99607 1-663)
Method in brief: as §1

ELF3 = target: T6, ELF3 (Homo sapiens, UniProt P78545 1-371)
T6 sequence: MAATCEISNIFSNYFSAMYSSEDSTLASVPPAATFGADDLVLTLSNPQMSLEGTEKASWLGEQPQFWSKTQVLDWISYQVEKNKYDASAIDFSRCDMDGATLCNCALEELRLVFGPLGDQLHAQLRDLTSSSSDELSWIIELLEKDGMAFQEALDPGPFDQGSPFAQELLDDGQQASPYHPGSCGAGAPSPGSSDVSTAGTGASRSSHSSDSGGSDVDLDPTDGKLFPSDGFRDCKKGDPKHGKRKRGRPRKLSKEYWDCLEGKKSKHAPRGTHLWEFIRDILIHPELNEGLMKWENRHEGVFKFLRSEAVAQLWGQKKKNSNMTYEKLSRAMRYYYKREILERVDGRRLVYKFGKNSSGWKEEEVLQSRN
Method in brief: as §1

ETV1 = ETV1 (Homo sapiens, UniProt P50549 1-477)
Method in brief: as §1

ETV3L = target: T7, ETV3L (Homo sapiens, UniProt Q6ZN32 1-361)
T7 sequence: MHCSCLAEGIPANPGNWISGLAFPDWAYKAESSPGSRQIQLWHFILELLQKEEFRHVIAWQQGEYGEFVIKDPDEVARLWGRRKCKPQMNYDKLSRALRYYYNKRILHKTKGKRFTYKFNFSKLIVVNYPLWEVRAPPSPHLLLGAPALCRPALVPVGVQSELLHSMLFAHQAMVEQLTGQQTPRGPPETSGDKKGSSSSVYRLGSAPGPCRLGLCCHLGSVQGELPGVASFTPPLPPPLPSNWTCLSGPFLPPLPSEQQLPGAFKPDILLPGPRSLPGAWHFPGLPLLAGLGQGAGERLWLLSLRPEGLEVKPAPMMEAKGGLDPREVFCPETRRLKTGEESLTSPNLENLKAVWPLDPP
Method in brief: as §1

ETS2 = target: T8, ETS2 (Homo sapiens, UniProt P15036 1-469)
T8 sequence: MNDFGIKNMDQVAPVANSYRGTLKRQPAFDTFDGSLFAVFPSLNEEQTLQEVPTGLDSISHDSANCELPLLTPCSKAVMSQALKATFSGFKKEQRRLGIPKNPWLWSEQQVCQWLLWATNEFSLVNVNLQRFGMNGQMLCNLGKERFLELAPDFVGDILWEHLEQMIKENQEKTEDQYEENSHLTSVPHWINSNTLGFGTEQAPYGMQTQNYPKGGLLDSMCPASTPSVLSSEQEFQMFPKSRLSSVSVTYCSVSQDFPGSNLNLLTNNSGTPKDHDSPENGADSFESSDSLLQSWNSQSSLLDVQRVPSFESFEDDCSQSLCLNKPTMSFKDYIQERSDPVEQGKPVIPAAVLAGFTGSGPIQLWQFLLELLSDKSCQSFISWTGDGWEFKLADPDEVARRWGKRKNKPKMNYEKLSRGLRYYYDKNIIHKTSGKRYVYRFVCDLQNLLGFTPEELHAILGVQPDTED
Method in brief: as §1

SPDEF = target: T9, SPDEF (Homo sapiens, UniProt O95238 1-335)
T9 sequence: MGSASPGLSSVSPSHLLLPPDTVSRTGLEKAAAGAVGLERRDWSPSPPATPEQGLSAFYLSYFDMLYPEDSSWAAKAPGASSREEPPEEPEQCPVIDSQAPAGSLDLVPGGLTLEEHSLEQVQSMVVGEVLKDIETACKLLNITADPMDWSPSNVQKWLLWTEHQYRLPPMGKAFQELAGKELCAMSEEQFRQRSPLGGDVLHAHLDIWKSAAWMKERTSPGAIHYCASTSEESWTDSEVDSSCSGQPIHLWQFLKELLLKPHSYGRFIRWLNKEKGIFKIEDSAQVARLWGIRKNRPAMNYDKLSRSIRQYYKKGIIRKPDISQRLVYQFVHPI
Method in brief: as §1

ETV7 = target: T10, ETV7 (Homo sapiens, UniProt Q9Y603 1-341)
T10 sequence: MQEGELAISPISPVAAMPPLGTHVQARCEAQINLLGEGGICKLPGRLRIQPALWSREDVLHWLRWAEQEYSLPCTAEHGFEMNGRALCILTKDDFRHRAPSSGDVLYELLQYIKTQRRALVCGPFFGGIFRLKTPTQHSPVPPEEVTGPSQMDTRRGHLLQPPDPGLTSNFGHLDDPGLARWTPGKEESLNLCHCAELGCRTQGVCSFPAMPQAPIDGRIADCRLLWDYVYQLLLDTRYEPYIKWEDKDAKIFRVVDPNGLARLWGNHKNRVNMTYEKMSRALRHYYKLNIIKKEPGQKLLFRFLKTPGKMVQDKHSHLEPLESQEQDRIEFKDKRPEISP
Method in brief: as §1

ETV3 = target: T11, ETV3 (Homo sapiens, UniProt P41162-2 1-143)
T11 sequence: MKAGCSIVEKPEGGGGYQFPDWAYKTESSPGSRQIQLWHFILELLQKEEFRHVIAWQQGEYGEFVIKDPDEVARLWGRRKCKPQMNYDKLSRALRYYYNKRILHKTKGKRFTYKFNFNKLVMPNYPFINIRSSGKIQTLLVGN
Method in brief: as §1

ETV6 = ETV6 (Homo sapiens, UniProt P41212 1-452)
Method in brief: as §1

Sequence of ELF1 (P32519 whole entry): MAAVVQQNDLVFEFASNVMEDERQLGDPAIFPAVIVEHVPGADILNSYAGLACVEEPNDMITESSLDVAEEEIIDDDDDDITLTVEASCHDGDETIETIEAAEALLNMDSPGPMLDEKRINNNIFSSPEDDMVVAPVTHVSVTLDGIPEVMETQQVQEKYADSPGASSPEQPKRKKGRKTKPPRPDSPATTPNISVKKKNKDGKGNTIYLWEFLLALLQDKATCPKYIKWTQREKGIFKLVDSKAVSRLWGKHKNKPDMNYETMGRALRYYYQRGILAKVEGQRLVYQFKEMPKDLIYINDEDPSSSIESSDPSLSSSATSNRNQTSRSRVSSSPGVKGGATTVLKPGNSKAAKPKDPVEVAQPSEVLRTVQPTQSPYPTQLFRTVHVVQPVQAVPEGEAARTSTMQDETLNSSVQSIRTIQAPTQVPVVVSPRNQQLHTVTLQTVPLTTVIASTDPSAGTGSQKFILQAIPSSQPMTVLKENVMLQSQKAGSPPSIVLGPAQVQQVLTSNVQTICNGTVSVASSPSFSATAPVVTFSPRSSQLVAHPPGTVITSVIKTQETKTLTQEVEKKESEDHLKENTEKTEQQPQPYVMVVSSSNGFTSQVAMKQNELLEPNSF
Sequence of ETV5 (P41161 whole entry): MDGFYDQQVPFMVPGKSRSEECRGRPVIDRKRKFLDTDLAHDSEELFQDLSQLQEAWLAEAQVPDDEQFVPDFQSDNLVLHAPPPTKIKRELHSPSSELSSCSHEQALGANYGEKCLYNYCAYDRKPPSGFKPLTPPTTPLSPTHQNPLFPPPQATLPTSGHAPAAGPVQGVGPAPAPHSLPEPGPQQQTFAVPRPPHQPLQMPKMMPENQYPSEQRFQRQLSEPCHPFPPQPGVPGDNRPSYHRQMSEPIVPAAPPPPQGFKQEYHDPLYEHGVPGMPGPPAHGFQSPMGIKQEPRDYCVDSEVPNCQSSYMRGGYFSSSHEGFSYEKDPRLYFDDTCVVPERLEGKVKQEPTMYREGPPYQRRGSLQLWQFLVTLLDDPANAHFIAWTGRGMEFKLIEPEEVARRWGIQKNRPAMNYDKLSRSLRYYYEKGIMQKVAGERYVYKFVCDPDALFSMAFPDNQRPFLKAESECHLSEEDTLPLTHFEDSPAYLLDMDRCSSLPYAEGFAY
Sequence of ELF4 (Q99607 whole entry): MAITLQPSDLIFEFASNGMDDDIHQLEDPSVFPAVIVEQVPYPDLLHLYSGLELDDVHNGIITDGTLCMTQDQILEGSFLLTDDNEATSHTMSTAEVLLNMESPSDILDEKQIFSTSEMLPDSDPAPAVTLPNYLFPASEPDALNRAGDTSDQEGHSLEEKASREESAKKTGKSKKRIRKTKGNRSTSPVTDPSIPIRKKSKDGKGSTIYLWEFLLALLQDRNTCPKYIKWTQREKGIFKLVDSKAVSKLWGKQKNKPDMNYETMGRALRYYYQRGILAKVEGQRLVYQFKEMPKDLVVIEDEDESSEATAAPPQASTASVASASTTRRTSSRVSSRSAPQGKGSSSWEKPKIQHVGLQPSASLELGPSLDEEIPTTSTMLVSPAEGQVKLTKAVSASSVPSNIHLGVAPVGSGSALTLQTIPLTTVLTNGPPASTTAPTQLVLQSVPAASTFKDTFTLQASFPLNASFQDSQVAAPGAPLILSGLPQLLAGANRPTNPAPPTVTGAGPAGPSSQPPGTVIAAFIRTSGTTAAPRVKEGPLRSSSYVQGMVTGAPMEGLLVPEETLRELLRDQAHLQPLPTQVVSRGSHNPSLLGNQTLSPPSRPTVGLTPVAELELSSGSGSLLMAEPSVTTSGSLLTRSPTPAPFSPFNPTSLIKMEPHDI
Sequence of ETV6 (P41212 whole entry): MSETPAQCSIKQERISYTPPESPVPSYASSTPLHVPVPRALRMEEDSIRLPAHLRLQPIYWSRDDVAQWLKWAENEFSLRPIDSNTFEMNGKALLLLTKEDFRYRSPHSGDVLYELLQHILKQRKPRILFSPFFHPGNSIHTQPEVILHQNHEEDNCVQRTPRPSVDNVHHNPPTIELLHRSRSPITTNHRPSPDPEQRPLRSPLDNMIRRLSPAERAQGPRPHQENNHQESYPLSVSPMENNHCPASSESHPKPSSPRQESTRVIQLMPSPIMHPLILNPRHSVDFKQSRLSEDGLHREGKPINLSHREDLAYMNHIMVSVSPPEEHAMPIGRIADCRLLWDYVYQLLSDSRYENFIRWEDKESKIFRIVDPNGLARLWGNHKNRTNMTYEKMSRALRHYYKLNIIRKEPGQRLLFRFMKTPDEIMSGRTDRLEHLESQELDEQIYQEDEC
Sequence of ETV1 (P50549 whole entry): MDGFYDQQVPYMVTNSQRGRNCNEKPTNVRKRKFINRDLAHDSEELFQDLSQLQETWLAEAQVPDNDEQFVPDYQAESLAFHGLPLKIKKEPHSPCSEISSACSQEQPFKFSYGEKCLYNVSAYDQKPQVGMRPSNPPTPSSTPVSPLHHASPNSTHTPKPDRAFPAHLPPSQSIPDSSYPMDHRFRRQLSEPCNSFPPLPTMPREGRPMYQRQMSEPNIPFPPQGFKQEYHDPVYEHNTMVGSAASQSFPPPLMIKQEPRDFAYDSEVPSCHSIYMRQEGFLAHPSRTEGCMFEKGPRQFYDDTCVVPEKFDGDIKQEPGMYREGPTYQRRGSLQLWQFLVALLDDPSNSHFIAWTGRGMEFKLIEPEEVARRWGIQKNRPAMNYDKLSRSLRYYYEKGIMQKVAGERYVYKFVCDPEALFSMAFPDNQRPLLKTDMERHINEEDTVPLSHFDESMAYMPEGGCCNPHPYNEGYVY
Sequence of SPIB (Q01892 whole entry): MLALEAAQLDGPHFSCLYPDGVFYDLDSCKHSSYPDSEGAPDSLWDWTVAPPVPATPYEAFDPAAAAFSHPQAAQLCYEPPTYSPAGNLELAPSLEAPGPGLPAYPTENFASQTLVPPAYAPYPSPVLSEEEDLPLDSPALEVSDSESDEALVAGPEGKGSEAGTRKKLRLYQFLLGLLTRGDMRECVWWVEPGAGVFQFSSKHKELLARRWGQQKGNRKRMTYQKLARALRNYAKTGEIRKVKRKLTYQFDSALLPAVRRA

## GTTACC
ELK1
  binding signal: 1.16 fold enrichment (6-mer frequency, TF over GST control)
GABPA
  binding signal: 1.05 fold enrichment (6-mer frequency, TF over GST control)
ERG
  binding signal: 1.04 fold enrichment (6-mer frequency, TF over GST control)
ELF1
  binding signal: 1.04 fold enrichment (6-mer frequency, TF over GST control)
SPIB
  binding signal: 1.14 fold enrichment (6-mer frequency, TF over GST control)
ELK3
  binding signal: 1.08 fold enrichment (6-mer frequency, TF over GST control)
ETV5
  binding signal: 1.06 fold enrichment (6-mer frequency, TF over GST control)
SPIC
  binding signal: 1.03 fold enrichment (6-mer frequency, TF over GST control)
ELF4
  binding signal: 1.07 fold enrichment (6-mer frequency, TF over GST control)
ELF3
  binding signal: 1.06 fold enrichment (6-mer frequency, TF over GST control)
ETV1
  binding signal: 1.08 fold enrichment (6-mer frequency, TF over GST control)
ETV3L
  binding signal: 1.04 fold enrichment (6-mer frequency, TF over GST control)
ETS2
  binding signal: 1.09 fold enrichment (6-mer frequency, TF over GST control)
SPDEF
  binding signal: 1.03 fold enrichment (6-mer frequency, TF over GST control)
ETV7
  binding signal: 1.02 fold enrichment (6-mer frequency, TF over GST control)
ETV3
  binding signal: 1.03 fold enrichment (6-mer frequency, TF over GST control)
ETV6
  binding signal: 1.03 fold enrichment (6-mer frequency, TF over GST control)
